# Assay outcomes: PubChem BioAssay, Buhrlage Lab, Dana-Farber Cancer Institute and Novartis Institutes for BioMedical Research (Cambridge, Mass)
# Shown are actives, neighbours in structure and some others; about 14% of the full set was active somewhere.
# USP28 inh: blocks human USP28 ubiquitin-rhodamine cleavage; AID 1645857; inhibition, % at 25 µM; 47,000 compounds, 3% hits; Q96RU2; purified USP28, Ub-rhodamine cleavage fluorescence, 30 min
# USP17 inh: inhibitors of human USP17 deubiquitinase; AID 1645855; A8MUK1; purified USP17, Ub-rhodamine cleavage fluorescence, 3 h; 47,000 compounds, 6.5% hits; inhibition, % at 50 µM
# USP8 block: human USP8 deubiquitinase inhibition; P40818; 47,000 compounds, 4.2% hits; purified USP8, Ub-rhodamine cleavage fluorescence, 30 min; inhibition, % at 20 µM
# Target sequence (P40818 whole entry, looked up): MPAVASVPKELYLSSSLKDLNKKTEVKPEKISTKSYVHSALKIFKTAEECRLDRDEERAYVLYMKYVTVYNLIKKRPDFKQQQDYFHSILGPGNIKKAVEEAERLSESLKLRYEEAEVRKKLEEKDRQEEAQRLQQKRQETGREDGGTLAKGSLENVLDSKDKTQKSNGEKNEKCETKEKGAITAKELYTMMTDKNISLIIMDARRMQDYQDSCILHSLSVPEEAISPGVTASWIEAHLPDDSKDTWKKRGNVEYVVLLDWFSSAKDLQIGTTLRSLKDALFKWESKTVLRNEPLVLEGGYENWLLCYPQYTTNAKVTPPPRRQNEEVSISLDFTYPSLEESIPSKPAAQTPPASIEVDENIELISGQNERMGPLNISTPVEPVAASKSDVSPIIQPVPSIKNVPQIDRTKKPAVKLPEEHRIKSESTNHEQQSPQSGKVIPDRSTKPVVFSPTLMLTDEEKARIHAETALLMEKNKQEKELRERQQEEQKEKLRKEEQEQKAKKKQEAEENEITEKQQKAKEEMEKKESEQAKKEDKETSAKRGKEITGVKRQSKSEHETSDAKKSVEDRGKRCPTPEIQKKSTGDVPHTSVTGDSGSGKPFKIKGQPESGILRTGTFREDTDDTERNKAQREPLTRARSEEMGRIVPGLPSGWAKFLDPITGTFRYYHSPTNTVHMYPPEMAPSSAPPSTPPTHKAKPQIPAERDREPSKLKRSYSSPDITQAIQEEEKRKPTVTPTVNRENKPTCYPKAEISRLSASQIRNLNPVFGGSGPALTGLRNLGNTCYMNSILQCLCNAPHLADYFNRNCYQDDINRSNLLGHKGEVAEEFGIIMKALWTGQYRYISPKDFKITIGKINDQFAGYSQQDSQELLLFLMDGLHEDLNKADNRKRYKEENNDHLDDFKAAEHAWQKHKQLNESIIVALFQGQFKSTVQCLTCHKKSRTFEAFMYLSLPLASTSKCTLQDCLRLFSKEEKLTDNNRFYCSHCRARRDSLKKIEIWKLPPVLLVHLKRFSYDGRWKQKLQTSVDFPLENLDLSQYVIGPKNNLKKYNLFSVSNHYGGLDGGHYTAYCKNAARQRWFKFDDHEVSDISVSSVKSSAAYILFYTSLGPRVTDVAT
# USP30 block: blocks human USP30 ubiquitin-rhodamine cleavage. Q70CQ3. purified USP30, Ub-rhodamine cleavage fluorescence. inhibition, % at 25 µM. 47,000 compounds, 5.3% hits
# USP10 inh: human USP10 deubiquitinase inhibition; Q14694; purified USP10, Ub-rhodamine fluorescence, 60 min; inhibition, % at 20 µM; 47,000 compounds, 1.1% hits
# An asterisk follows results filed as active; i = inactive; . = no result shown. No stated cut-off is given here; in the data, active means inhibition above about 30%; inactive means the rest.
SMILES,USP28 inh,USP17 inh,USP8 block,USP30 block,USP10 inh
CCn1cc2c(n1)c(=O)n(Cc1ccccc1)c(=O)n2CC(=O)Nc1ccc(C)cc1C,16,36*,93*,33*,30*
Cc1noc(-c2cc(=O)n(CC(=O)Nc3ccccc3Cl)c3ccccc23)n1,-5,6,9,1,34*
COc1cc2c(=O)n(CC3CCCO3)c(=O)n(CC(=O)c3ccc4c(c3)OCO4)c2cc1OC (centres undefined),3,10,47*,-5,33*
Cc1ccc(Nc2nc3c(S(=O)(=O)c4ccc(C)c(C)c4)nnn3c3ccccc23)cc1C,9,24,53*,25,12
Cc1cccc(CN2C[C@@H]3c4nc(N5CCCC5)ncc4CS(=O)(=O)[C@@H]3C2)c1,-28,-30,-13,-107,-3
Cc1nnc(SCC(=O)Nc2ccc(Cl)c(Cl)c2)c2ccccc12,-9,-17,4,-13,1
Clc1ccc(-c2cnc(N3CCOCC3)nc2)cc1,10,13,16,44*,1
Cc1cc(=O)n(CC(=O)NCc2ccc(F)cc2)c(-c2ccc(F)cc2)n1,7,3,-2,0,-2
O=C(CCn1nnc2ccccc21)N1C[C@@H](O)[C@H](N2CCOCC2)C1,5,1,14,17,2
CCn1c(COc2ccc(Cl)c3cccnc23)nnc1SC(F)F,20,18,13,40*,0
O=C(Nc1ccc(S(=O)(=O)N2CCOCC2)cc1)c1oc(=O)c2ccccc2c1-c1ccccc1,0,37*,13,34*,5
Cc1ccc(Nc2nc(NCCc3ccccc3)nc3c2cnn3C)cc1,-9,74*,-6,16,-1
CCOC(=O)C1Cc2c([nH]c3ccccc23)C2c3ccc(OC)c(OC)c3C(=O)N12 (centres undefined),-63,-52,-13,-262,-6
Cc1ccc(CNC(=O)[C@H](C)NC(=O)N2CCn3c2nc2ccccc23)cc1,47*,65*,-20,80*,3
O=C(NCCc1c[nH]c2ccccc12)c1cc2sccc2n1Cc1ccccc1,0,44*,11,-21,11
O=C1C=C(O)c2c(O)cc(O)cc2C1=O,99*,99*,82*,100*,79*
N#CC1=C(c2ccc(Br)cc2)NC(=O)CC1,7,-2,0,7,0
O=C(Nc1ccc(Br)cc1)C1C2C=CC3(O2)C1C(=O)N(CCc1ccccc1)C3C(=O)NC1CCCCC1 (centres undefined),3,10,5,16,4
O=C(CCc1nc(CSc2nnc(-c3ccco3)o2)no1)Nc1ccccc1,-19,-33,-195,-33,-5
CCc1ccc(C(=O)COc2ncnc3sc(C)c(C)c23)cc1,-10,15,2,-97,-9
O=C(COC(=O)CC1(CC2=NS(=O)(=O)c3ccccc3N2)CCCC1)Nc1ccccc1,12,5,-3,4,5
Cc1ccc(N2CCCS2(=O)=O)cc1NC(=O)COc1ccccc1F,11,13,-123,34*,1
Cc1sc2nc(CN3CCOCC3)nc(Oc3cccc4c3OC(C)(C)C4)c2c1C,-25,-25,10,-71,-4
O=C(C1CCCC1)N1CCC(c2nc3c(nnn3Cc3cccc(F)c3)c(=O)[nH]2)CC1,2,-54,-6,0,3
COc1ccc(NC(=O)C2CC(=O)Nc3c(-c4ccc(Cl)cc4)cnn32)c(OC)c1 (centres undefined),-6,60*,1,-1,4
SMILES,USP28 inh,USP17 inh,USP8 block,USP30 block,USP10 inh
CCc1nc(SCC(=O)Nc2ccc(Cl)c(Cl)c2)c2oc3ccccc3c2n1,1,25,-241,18,13
Cc1ccc(C)c(NC(=O)NCCc2cn(C)c3ncccc23)c1,17,37*,14,18,-1
O=C(Nc1ccc2snnc2c1)Nc1ccc(F)cc1F,-10,-14,74*,-39,28
O=C(CSc1nc(C(F)(F)F)cc(=O)[nH]1)NCc1ccccc1,-1,3,-3,-3,3
Cc1cc(N2CCN(C)CC2)n2nc(CN3CCCCC3C)nc2n1 (centres undefined),-7,39*,-42,-18,0
Cn1c(=O)c2cc(C(=O)Nc3ccccc3)cnc2n(-c2ccc(F)cc2)c1=O,2,9,3,7,15
Cc1nc(SCC(=O)Nc2ccc(Cl)c(Cl)c2)c2oc3ccccc3c2n1,3,12,5,9,4
Cc1cc(-c2ccc(C)c(S(=O)(=O)N3CC(=O)Nc4ccccc43)c2)on1,26,47*,-1,9,1
CN1C(=O)CCc2cc(NC(=O)c3cc4ccccc4[nH]3)ccc21,-32,33*,-13,-88,-7
O=C(CSc1nnc(CNC(=O)c2cccs2)o1)Nc1cccc(Cl)c1,0,-7,-4,0,5
COCCn1cc(NC(=O)Nc2ccccc2Cl)c2ccccc21,-4,-10,7,-24,-1
N=C1/C(=C/c2cn(Cc3ccccc3F)c3ccccc23)C(=O)N=C2SC(C(F)(F)F)=NN12,-85,-57,48*,-395,51*
COc1ccc(C2CC(=O)N(Cc3ccc(F)cc3)C(=O)C2)cc1OC,4,47*,5,7,2
CC(C)Nc1nc(-c2ccccc2)nnc1-c1ccccc1,14,17,24,31*,4
CN(Cc1ccccc1)S(=O)(=O)c1ccc2[nH]cc(C(=O)NCc3cccs3)c(=O)c2c1,-9,60*,11,-33,12
CCC(=O)N1CC(C(=O)Nc2ccc(F)cc2)C2(CCOCC2)C1 (centres undefined),-13,-7,-5,-15,0
Cc1cc(C)c(C(=O)N2CCCC(C(=O)NCc3ccccc3Cl)C2)[nH]1 (centres undefined),-8,.,-15,-30,-4
Cc1cccc(NC(=O)COc2coc(CN3CCc4ccccc4C3)cc2=O)c1,2,6,35*,-28,-4
O=C(Cc1noc2ccccc12)NCC(=O)Nc1ccc(Cl)cc1,23,77*,15,25,13
Fc1cccc(-n2cc(-c3noc(-c4ccncc4)n3)nn2)c1,4,11,7,18,0
CN1CCN(Cc2cccnc2)C(=O)C12CCN(Cc1ccc[nH]1)CC2,55*,46*,40*,-14,-8
Cn1c(=O)c2c(ncn2CC(=O)OCC(=O)Nc2ccc3c(c2)CCC3)n(C)c1=O,10,-14,-2,-13,-4
CN1CCN(C(=O)c2ccccc2Br)c2ccccc21,-28,-9,9,-140,-12
CCNC(=O)c1ccc(-c2nnc3ccc(NC(=O)C4CCC4)cn23)cc1,1,12,15,-172,-3
O=C(CCc1nnc2ccc(N3CCCC3)nn12)NC1CCCCC1,9,8,20,19,2
O=C(O)c1c(CNCCc2c[nH]c3ccccc23)c2ccccc2n1Cc1ccc(F)cc1,-1,13,-14,-20,-5
CCOC(=O)N1CCN(C(=O)CNC(=O)c2cc3c(OC)cccc3[nH]2)CC1,18,13,12,15,0
Cc1ccc(NC(=O)Cc2nnc3cc(-c4nc(C)no4)ccn23)cc1,42*,13,62*,69*,46*
